Experimental data taken from PubChem BioAssay (EPA / NIEHS).
Activity calls are given as the source filed them. How the source made its calls: active means hit-call score of the fitted dose curve at least 0.9, where 1 is the maximum; inactive means score below 0.9.

What was measured:
[1] = ATG_GRE_CIS: Attagene CIS-FACTORIAL HepG2 Assay for human Glucocorticoid Response Elements (GRE) (AID 2282947); settings: HepG2 GRE cis-reporter, Attagene multiplex mRNA; actives raise or lower the signal
Method in brief: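 Read-out: fluorescent reporter-transcript fragments separated by capillary electrophoresis after RT-PCR. Transiently transfected HepG2 cells carrying cis-element-driven reporter units were dosed for 24 h; gain or loss of signal fitted against DMSO control.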

[2] = ATG_ISRE_CIS: Attagene CIS-FACTORIAL HepG2 Assay for human Interferon Regulatory Factor 1 (IRF1) binding to an Interferon-Stimulated Response Element (ISRE) (AID 2282948); settings: HepG2 ISRE cis-reporter (Attagene), mRNA transcription readout; actives raise or lower the signal
Method in brief: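 Read-out: fluorescent RT-PCR products resolved by capillary electrophoresis, reporting endogenous transcription factor activity via ISRE-driven reporter mRNA in transfected HepG2 cells dosed for 24 h; gain or loss fitted relative to DMSO.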

[3] = ATG_M_32_CIS: Attagene CIS-FACTORIAL HepG2 Assay for M32 Transcription Factor (Internal Marker) (AID 2282949); settings: HepG2 Attagene cis-factorial M32 reporter, mRNA; actives raise or lower the signal;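 further: background control marker of the multiplexed CIS panel rather than a real target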
Method in brief: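 Using DMSO as baseline, bidirectional curve fits were applied to reporter mRNA signals. These came from transiently transfected HepG2 cells exposed for 24 h, with RNA analysed by RT-PCR, FAM primer extension, HpaI digestion and CE.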

[4] = ATG_M_06_CIS: Attagene CIS-FACTORIAL HepG2 Assay for M06 Transcription Factor (Internal Marker) (AID 2282950); settings: HepG2 Attagene CIS-FACTORIAL M06 internal marker reporter; actives raise or lower the signal
Method in brief: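 Serves as a background control readout. Transfected HepG2 exposed to compounds for 24 h, then reporter transcripts quantified by fluorescent RT-PCR and capillary electrophoresis. Both directions fitted against DMSO baseline.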

[5] = target: Hypoxia-inducible factor 1-alpha (Homo sapiens) (UniProt Q16665); test: ATG_HIF1a_CIS: Attagene CIS-FACTORIAL HepG2 Assay for human Hypoxia Inducible Factor 1 (HIF1A) (AID 2282951); settings: HepG2 Attagene cis-factorial HIF1a reporter transcription; actives raise or lower the signal
Sequence of Hypoxia-inducible factor 1-alpha (Homo sapiens) (Q16665 whole entry, looked up): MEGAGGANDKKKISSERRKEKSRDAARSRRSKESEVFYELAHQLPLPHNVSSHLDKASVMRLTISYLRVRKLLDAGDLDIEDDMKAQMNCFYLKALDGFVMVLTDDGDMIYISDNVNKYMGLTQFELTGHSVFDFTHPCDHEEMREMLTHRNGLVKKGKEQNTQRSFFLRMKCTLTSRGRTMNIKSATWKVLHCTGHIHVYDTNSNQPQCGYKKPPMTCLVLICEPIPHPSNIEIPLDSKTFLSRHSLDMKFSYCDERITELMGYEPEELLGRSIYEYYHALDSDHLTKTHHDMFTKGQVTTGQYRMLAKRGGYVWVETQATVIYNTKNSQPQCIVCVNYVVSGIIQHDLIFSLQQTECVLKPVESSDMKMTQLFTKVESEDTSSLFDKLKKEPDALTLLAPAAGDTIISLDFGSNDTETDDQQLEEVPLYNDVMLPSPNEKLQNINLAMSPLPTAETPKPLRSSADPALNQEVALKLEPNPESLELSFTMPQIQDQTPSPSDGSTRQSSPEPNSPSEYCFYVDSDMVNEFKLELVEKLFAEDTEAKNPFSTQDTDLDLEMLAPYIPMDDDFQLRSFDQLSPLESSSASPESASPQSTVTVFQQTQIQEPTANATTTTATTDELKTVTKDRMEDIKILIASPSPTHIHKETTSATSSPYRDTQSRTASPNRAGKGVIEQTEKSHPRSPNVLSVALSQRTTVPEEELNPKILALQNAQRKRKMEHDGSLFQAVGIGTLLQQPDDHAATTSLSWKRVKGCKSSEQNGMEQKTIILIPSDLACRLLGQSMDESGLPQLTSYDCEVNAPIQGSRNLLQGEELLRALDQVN
Method in brief: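 Activity is fitted in both directions relative to DMSO. Reporter transcripts are read by RT-PCR, fluorescent primer extension and capillary electrophoresis after 24 h chemical treatment. The cells are HepG2 carrying transiently transfected cis-element-driven reporter units responding to endogenous factors.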

[6] = target: Hepatocyte nuclear factor 6 (Homo sapiens) (UniProt Q9UBC0); test: ATG_HNF6_CIS: Attagene CIS-FACTORIAL HepG2 Assay for human Hepatocyte Nuclear Factor 6 (HNF6) (AID 2282952); settings: HepG2 Attagene cis-factorial HNF6 reporter transcription; actives raise or lower the signal
Sequence of Hepatocyte nuclear factor 6 (Homo sapiens) (Q9UBC0 whole entry, looked up, the tested form may be a part): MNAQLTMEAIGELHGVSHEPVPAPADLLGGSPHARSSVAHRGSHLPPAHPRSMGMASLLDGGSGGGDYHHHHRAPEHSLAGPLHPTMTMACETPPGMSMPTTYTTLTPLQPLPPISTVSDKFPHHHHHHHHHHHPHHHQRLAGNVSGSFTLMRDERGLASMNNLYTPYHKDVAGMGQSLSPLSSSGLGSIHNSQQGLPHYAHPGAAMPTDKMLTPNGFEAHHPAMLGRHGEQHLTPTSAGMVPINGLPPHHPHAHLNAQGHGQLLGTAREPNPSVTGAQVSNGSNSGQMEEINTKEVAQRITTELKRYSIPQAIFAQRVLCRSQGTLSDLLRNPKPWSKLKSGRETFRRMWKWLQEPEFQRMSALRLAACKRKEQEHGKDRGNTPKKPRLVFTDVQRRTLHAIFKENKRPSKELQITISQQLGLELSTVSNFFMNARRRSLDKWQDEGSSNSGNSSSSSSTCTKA
Method in brief: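 Twenty-four-hour chemical treatment of reporter-transfected HepG2 cells precedes RNA isolation, DNase-treated reverse transcription and PCR of reporter sequences. Labelled fragments are sized by capillary electrophoresis and fitted bidirectionally versus DMSO.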

[7] = target: Heat shock factor protein 1 (Homo sapiens) (UniProt Q00613); test: ATG_HSE_CIS: Attagene CIS-FACTORIAL HepG2 Assay for human Heat Shock Transcription Factor 1 (HSE) (AID 2282953); settings: HepG2 HSE cis-reporter, Attagene RNA transcription; actives raise or lower the signal
Sequence of Heat shock factor protein 1 (Homo sapiens) (Q00613 whole entry, looked up): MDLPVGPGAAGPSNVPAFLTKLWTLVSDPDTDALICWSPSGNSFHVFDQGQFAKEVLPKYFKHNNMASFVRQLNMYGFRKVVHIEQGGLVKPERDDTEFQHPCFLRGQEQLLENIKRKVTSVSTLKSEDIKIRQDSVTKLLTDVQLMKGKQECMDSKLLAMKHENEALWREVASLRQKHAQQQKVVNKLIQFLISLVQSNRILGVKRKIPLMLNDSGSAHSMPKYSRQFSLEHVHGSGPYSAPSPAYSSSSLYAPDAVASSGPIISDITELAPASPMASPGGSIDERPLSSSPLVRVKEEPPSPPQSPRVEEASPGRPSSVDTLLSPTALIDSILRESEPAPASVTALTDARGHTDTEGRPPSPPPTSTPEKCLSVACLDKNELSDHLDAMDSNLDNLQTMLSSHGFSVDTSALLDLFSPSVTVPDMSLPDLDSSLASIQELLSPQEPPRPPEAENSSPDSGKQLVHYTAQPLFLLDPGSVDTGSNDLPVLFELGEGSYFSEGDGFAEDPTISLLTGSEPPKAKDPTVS
Method in brief: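 Endogenous transcription factor activity in transiently transfected HepG2, read as reporter mRNA by RT-PCR with fluorescent capillary electrophoresis after 24 h. Gain or loss of signal fitted versus DMSO baseline.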

[8] = ATG_MRE_CIS: Attagene CIS-FACTORIAL HepG2 Assay for human Metal Responsive Element (MRE) (AID 2282954); settings: HepG2 MRE cis-reporter transcription, Attagene multiplex; actives raise or lower the signal
Method in brief: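 RT-PCR/capillary electrophoresis readout of reporter mRNA, 24 h post-dosing, in HepG2 cells transfected with multiplexed cis-regulated reporter constructs. Gain or loss of signal fitted bidirectionally against DMSO baseline.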

[9] = ATG_PBREM_CIS: Attagene CIS-FACTORIAL HepG2 Assay for human Phenobarbital-responsive Enhancer Module (PBREM) (AID 2282955); settings: HepG2 PBREM cis-reporter, Attagene multiplexed transcription; actives raise or lower the signal
Method in brief: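 Endogenous transcription factor activity was read from reporter transcripts in transiently transfected human HepG2 liver cells after 24 h dosing. RT-PCR products were fluorescently labelled, HpaI-cut and sized by capillary electrophoresis; activity fitted bidirectionally against DMSO baseline.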

[10] = target: Paired box protein Pax-6 (Homo sapiens) (UniProt P26367); test: ATG_Pax6_CIS: Attagene CIS-FACTORIAL HepG2 Assay for human Paired Box 6 (PAX6) (AID 2282956); settings: HepG2 CIS-FACTORIAL PAX6 reporter transcription, RNA readout; actives raise or lower the signal
Sequence of Paired box protein Pax-6 (Homo sapiens) (P26367 whole entry, looked up): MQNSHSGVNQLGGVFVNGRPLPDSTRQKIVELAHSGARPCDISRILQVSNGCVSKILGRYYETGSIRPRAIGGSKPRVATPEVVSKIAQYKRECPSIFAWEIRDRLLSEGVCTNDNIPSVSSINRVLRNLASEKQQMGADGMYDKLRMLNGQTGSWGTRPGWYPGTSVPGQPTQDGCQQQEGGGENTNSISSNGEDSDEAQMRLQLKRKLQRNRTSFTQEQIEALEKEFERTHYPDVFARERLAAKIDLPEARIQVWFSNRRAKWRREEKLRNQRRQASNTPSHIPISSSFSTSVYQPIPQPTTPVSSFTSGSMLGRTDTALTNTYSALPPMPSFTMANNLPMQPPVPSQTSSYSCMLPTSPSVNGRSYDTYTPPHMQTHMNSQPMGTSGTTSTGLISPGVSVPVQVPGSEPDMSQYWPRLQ
Method in brief: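 Readout: reporter transcript fluorescence after RT-PCR and capillary electrophoresis. Cells: HepG2, transiently transfected with cis-regulated MRTUs. Exposure 24 h. Gain or loss of signal fitted bidirectionally relative to DMSO.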

[11] = ATG_PXRE_CIS: Attagene CIS-FACTORIAL HepG2 Assay for human Pregnane X Receptor Element (PXRE) (AID 2282957); settings: HepG2 Attagene CIS-FACTORIAL PXRE reporter, mRNA; actives raise or lower the signal
Method in brief: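 Bidirectional activity, baselined to DMSO, derived from reporter mRNA fluorescence (RT-PCR plus capillary electrophoresis) in HepG2 cells bearing cis-promoter reporter units, 24 h exposure.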

[12] = ATG_PPRE_CIS: Attagene CIS-FACTORIAL HepG2 Assay for human Peroxisome Proliferator-activated Response Element (PPRE) (AID 2282958); settings: HepG2 PPRE cis-element reporter, Attagene transcription factor profiling; actives raise or lower the signal
Method in brief: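 Endogenous PPRE-driven transcription is measured in HepG2 cells carrying transfected multi-reporter constructs. Reporter transcripts are quantified by RT-PCR, HpaI digestion and capillary electrophoresis 24 h after dosing. DMSO baseline, bidirectional fit.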

[13] = ATG_RORE_CIS: Attagene CIS-FACTORIAL HepG2 Assay for human RAR-related Orphan Receptor Element (RORE) (AID 2282959); settings: HepG2 Attagene cis-factorial RORE reporter, mRNA; actives raise or lower the signal
Method in brief: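 RORE reporter transcripts reflecting endogenous factor activity were read after 24 h compound exposure of transfected HepG2 cells, using reverse transcription, PCR, fluorescent labelling and capillary electrophoresis sizing. Gain or loss fitted against DMSO.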

[14] = ATG_Sox_CIS: Attagene CIS-FACTORIAL HepG2 Assay for human SRY-box transcription factor (SOX) (AID 2282960); settings: HepG2 Attagene cis-factorial SOX reporter, mRNA; actives raise or lower the signal
Method in brief: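 Reporter transcripts, measured by RT-PCR and capillary electrophoresis of labelled fragments, report endogenous SOX transcription factor activity. Transiently transfected human HepG2 cells receive chemical for 24 h; changes in either direction are fitted relative to DMSO.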

[15] = target: Transcription factor Sp1 (Homo sapiens) (UniProt P08047); test: ATG_Sp1_CIS: Attagene CIS-FACTORIAL HepG2 Assay for human Specificity Protein 1 (Sp1) (AID 2282961); settings: HepG2 Sp1 cis-reporter transcription, actives raise or lower the signal
Sequence of Transcription factor Sp1 (Homo sapiens) (P08047 whole entry, looked up): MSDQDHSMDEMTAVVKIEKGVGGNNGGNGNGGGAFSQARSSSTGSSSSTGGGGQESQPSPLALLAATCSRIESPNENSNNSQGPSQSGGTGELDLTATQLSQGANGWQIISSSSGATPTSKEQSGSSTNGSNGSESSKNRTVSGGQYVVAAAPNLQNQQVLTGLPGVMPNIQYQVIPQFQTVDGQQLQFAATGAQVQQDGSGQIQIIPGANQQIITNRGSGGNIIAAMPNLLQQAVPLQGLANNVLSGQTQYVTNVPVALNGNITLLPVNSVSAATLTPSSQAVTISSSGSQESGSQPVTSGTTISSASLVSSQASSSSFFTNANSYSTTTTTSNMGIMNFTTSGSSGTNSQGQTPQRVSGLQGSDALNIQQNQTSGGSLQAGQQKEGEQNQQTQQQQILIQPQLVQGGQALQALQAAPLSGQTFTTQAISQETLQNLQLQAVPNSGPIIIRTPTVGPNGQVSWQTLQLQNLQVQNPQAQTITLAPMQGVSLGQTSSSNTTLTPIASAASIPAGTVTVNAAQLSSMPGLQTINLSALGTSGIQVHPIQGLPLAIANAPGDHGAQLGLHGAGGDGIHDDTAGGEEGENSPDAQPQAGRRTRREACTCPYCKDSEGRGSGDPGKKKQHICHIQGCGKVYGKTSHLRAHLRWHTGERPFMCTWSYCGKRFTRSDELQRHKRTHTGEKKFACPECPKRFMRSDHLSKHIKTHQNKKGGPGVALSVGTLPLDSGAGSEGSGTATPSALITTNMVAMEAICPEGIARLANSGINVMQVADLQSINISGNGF
Method in brief: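 Read-out is reporter transcript level, measured by RT-PCR and fluorescent capillary electrophoresis after 24 h chemical treatment. System: transiently transfected HepG2 cells reporting endogenous transcription factor activity; gain or loss fitted against DMSO baseline.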

[16] = ATG_SREBP_CIS: Attagene CIS-FACTORIAL HepG2 Assay for human Sterol Regulatory Element Binding (SREBP) (AID 2282962); settings: HepG2 Attagene cis-factorial SREBP reporter, mRNA; actives raise or lower the signal
Method in brief: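 Readout: fluorescent reporter-transcript peaks resolved by capillary electrophoresis after RT-PCR. Cells were human HepG2 carrying transfected cis-promoter reporter constructs, dosed for 24 h. Gain or loss of signal was fitted against DMSO controls.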

[17] = target: Signal transducer and activator of transcription 3 (Homo sapiens) (UniProt P40763); test: ATG_STAT3_CIS: Attagene CIS-FACTORIAL HepG2 Assay for human Signal Transducer and Activator of Transcription 3 (STAT3) (AID 2282963); settings: HepG2, Attagene cis-factorial STAT3 reporter transcription; actives raise or lower the signal
Sequence of Signal transducer and activator of transcription 3 (Homo sapiens) (P40763 whole entry, looked up, the tested form may be a part): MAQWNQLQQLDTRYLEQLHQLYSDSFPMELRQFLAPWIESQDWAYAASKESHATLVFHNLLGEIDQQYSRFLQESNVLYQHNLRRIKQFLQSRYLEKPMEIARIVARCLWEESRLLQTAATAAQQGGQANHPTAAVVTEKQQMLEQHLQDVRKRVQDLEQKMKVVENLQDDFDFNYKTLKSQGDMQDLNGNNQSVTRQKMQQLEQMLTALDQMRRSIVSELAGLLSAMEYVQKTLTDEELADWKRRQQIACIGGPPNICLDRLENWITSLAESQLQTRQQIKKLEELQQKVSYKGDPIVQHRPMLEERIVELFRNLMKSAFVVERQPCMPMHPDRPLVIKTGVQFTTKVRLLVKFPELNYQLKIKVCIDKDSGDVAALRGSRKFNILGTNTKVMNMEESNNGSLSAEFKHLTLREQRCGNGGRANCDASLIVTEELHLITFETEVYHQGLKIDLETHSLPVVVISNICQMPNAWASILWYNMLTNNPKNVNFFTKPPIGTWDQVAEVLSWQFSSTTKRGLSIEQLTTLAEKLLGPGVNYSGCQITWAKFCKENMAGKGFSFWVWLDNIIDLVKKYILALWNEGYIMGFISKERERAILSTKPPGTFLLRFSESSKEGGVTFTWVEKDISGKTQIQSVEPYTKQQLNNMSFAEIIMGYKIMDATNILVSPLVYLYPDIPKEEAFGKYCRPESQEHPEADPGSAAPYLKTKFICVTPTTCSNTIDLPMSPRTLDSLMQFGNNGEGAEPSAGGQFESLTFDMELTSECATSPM
Method in brief: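 Readout: fluorescent reporter mRNA fragments resolved by capillary electrophoresis. Setup: HepG2 transfected with MRTUs reporting endogenous transcription-factor activity, dosed 24 h. Gain or loss of signal fitted bidirectionally against DMSO control.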

[18] = ATG_TCF_b_cat_CIS: Attagene CIS-FACTORIAL HepG2 Assay for human T-Cell-Factor with beta-catenin (TCF/b-cat) (AID 2282965); settings: HepG2 TCF/beta-catenin cis-reporter transcription, actives raise or lower the signal
Method in brief: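 HepG2 cells transiently transfected with cis-promoter-driven multiplexed reporter units; reporter mRNA measured 24 h after dosing by RT-PCR, FAM labelling, HpaI digestion and capillary electrophoresis. Bidirectional fitting relative to DMSO baseline.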

[19] = ATG_TA_CIS: Attagene CIS-FACTORIAL HepG2 Assay for human TA Basal Promoter (AID 2282964); settings: HepG2 Attagene CIS-factorial TA basal promoter reporter; actives raise or lower the signal
Method in brief: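 Background-control readout: TA basal promoter reporter mRNA, fitted in both directions relative to DMSO. Measured by RT-PCR and capillary electrophoresis 24 hours after treating HepG2 human liver cells transiently carrying multiplexed cis-regulated reporter constructs.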

[20] = target: Bile acid receptor (Homo sapiens) (UniProt Q96RI1); test: ATG_IR1_CIS: Attagene CIS-FACTORIAL HepG2 Assay for human Nuclear Receptor Subfamily 1 Group H Member 4 (NR1H4), IR1 submotif (AID 2282946); settings: IR1 reporter transcription, actives raise or lower the signal
Sequence of Bile acid receptor (Homo sapiens) (Q96RI1 whole entry, looked up): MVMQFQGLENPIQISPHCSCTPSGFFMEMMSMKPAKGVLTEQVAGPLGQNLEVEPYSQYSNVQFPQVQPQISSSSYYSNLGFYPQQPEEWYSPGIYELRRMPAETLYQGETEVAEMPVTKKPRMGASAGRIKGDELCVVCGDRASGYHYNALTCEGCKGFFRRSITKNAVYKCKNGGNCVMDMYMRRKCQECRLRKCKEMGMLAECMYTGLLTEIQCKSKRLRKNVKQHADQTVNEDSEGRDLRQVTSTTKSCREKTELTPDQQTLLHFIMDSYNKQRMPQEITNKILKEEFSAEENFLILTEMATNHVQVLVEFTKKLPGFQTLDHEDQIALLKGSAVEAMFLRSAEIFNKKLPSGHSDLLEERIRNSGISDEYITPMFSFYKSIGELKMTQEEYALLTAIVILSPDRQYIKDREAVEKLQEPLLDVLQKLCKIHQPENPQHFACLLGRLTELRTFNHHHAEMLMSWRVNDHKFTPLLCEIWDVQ
Method in brief: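 Fluorescence of capillary-separated, HpaI-digested RT-PCR reporter products gave IR1-element mRNA induction in HepG2 cells 24 h after dosing. Endogenous transcription factors drove the cis-regulated reporters; activity was fitted bidirectionally against DMSO.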

Measured: AC50

CCCCN(CCCC)SN(C)C(=O)Oc1cccc2c1OC(C)(C)C2
active: [11] 8.93 µM
not listed: [19] | [20]
inactive: all other assays above

c1ccc(OP(Oc2ccccc2)Oc2ccccc2)cc1
active: [11] 39.7 µM | [18] 100 µM
not listed: [12] | [19] | [20]
inactive: all other assays above

CCCN(CCC)c1c([N+](=O)[O-])cc(C(C)C)cc1[N+](=O)[O-]
active: [11] 1.08 µM
not listed: [1] | [20]
inactive: all other assays above

Cc1ccc([N+](=O)[O-])cc1C
not listed: [1] | [18] | [19]
inactive: all other assays above

O=C(O)C(Cl)Cl
not listed: [9] | [20]
inactive: all other assays above

CCOP(=S)(Oc1ccc([N+](=O)[O-])cc1)c1ccccc1 (stereo not drawn)
active: [11] 1.22 µM | [16] 27.2 µM
not listed: [1] | [7] | [13] | [18] | [20]
inactive: all other assays above

Cc1ccc(O)cc1C
not listed: [1] | [6] | [12] | [16] | [20]
inactive: all other assays above
